Assay results taken from ChEMBL document CHEMBL1157539, “Thousands of chemical starting points for antimalarial lead identification” (Nature, 2010).

Each molecule was assayed on Plasmodium falciparum (assay: GSK_TCMDC: Inhibition of Plasmodium falciparum 3D7 in whole red blood cells, using parasite LDH activity as an index of growth. Test compounds present at 2uM).
Type: functional

Row | Structure (SMILES) | Inhibition [%]
1 | CCNc1cc(C(=O)N[C@@H](Cc2ccoc2)[C@H](O)CNC(C)CCCC(C)C)cc(N2CCCCS2(=O)=O)c1.Cl (some centres undefined) | 99
2 | O=C(Nc1ccc(Cl)cc1)Nc1ccc(OCC(O)CN2CCCCC2)cc1 (centres undefined) | 83
3 | CN(C)c1ccc(CN2CCC(NC(=O)c3ccc(-c4ccccc4F)s3)CC2)cc1.O=C(O)C(F)(F)F | 86
4 | O=C(O)C(F)(F)F.OCC1CCN(Cc2ccc(-c3ccc(-c4nc5cc(F)ccc5[nH]4)cc3)cc2)CC1 | 100
5 | CC1CN(CCCn2c3ccccc3c3ccc(C(=O)CCCN(C)C)cc32)CC(C)N1.Cl (centres undefined) | 100
6 | CCCNCc1ccc(-c2ccc(CN(CC3CCCO3)C(=O)COc3ccccc3Cl)cc2)nc1.O=C(O)C(F)(F)F (centres undefined) | 89
7 | Cl.N=C(N)Nc1ccc(NC(=O)Nc2ccc(NC(=N)N)cc2)cc1 | 85
8 | COc1ccc(NC(=O)Nc2ccc(-c3ccccc3)cc2)cc1Cn1nc(Cl)c(N2CCCNCC2)cc1=O.O=C(O)C(F)(F)F | 100
9 | COc1ccccc1Cn1ccnc1SCC(=O)Nc1cccc(C(F)(F)F)c1 | 86
10 | CCCC(=O)Nc1ccc(OCCCN(Cc2ccccc2OC(F)(F)F)c2ccc(C#N)c(C(F)(F)F)c2)cc1 | 94
11 | CCCC(C)C(=O)N1CCOC(COCc2cccc(C(F)(F)F)c2)(c2ccc(Cl)cc2)C1 (centres undefined) | 97
12 | O=c1nc(C=Cc2ccc(Br)cc2)oc2ccccc12 | 97
13 | O=C(c1ccc2ccccc2n1)N1CCCc2cc(Br)ccc21 | 97
14 | Cl.Oc1ccc(CCCc2cc(Oc3c(I)cc(CCc4ncc[nH]4)cc3I)ccc2O)cc1 | 95
